# Source: PubChem (National Center for Advancing Translational Sciences (NCATS))
# In the library only some 3.1% were active in any assay of this set; here they are far more common.
# Tau fibril FP = inhibitors of human tau fibril formation | Potency, µM (series often up to 57.7 µM), inactives show top-dose activity, negative = inhibition, most hits filed as inhibitors | AID 1468 | actives 0.39% (n = 280,000) | K18 P301L tau heparin fibrillization, Alexa594 FP, 6 h; further: nearly all actives have a fitted effect of over 55% in size
# Target sequence (P10636 561-689 P618L limits assumed): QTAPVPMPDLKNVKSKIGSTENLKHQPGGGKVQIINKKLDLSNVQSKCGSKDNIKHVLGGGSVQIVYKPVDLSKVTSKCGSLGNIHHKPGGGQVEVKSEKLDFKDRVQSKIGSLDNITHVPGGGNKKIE
#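 Recombinant K18 P301L […], labeled with Alexa 594 at 0.24 uM over 15 uM unlabeled; heparin inducer 20 uM final; 37 C, 6 hr; FP endpoint.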
# Tau fluor counter = counter-screen for tau fibril formation inhibitors | tau K18 P301L Alexa594 fluorescence, heparin fibrillization | Potency, µM (highest dose often 57.7 µM), inactives show at the highest dose activity change, negative = decrease | actives 0.93% (n = 280,000) | AID 1463; further: nearly all actives have a fitted effect of over 55% in size
#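 Human K18 P301L tau (15 uM unlabeled plus 0.24 uM Alexa 594-labeled, final) in 100 mM sodium acetate pH 7 was mixed with compound and 20 uM heparin and incubated 6 hr at 37 C.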
# TRb-SRC2 inh = disrupts binding of human TR beta to SRC2. P10828. TRbeta-SRC2 peptide binding, fluorescence polarization; receptor liganded with 1 µM T3. Potency, µM (doses to about 106 µM), without a hit: at the highest dose activity change, negative = inhibition, usual class: inhibitors. actives 0.065% (n = 280,000);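 further: plate controls were bound peptide for no effect and peptide without receptor for full effect; nearly all actives have a fitted effect of over 50% in size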
# Target sequence (P10828 whole entry, looked up): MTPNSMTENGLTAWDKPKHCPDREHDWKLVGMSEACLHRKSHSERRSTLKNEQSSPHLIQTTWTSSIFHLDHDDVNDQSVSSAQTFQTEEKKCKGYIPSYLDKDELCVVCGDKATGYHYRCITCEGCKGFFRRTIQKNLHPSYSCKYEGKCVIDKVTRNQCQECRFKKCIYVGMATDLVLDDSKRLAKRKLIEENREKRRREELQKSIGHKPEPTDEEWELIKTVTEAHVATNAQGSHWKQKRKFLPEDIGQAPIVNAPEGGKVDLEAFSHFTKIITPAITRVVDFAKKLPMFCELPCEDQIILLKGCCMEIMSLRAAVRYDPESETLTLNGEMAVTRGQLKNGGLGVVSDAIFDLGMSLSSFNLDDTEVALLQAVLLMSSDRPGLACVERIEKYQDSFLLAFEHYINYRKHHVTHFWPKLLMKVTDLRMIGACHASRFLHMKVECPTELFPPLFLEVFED
#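 Compounds were added to 0.6 uM TRb ligand-binding domain and 20 nM Texas Red-labeled SRC2 peptide in Tris buffer containing 1 uM T3, incubated 5 hr at ambient temperature, then read by fluorescence polarization.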
# Tau fibril ThT = tau fibrillization inhibition (ThT binding) | P10636 | recombinant tau K18 P301L (four-repeat tau fragment), heparin-induced fibrillization, ThT fluorescence | AID 1460 | Potency, µM (series often up to 57.4 µM), inactives show at the top dose activity, negative = inhibition, actives largely listed as inhibitors | actives 2.1% (n = 270,000); further: nearly all actives have a fitted effect of over 55% in size
#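 In this qHTS, human K18 P301L tau is incubated with compound and heparin for 6 hr at 37 C, and Thioflavin T fluorescence then reports fibril load.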
# TexasRed fluor = counter-screen for TRb-SRC2 inhibitors: fluorescence interference | TRb/SRC2 Texas Red total fluorescence interference | Potency, µM (series often up to 106 µM), without a hit: at the top dose fluorescence change, negative = quenching | actives 0.29% (n = 280,000); active means well fitted curve in either direction with a large enough effect; inconclusive means small, poorly fitted or top-dose-only effect
#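 Human TRb ligand-binding domain at 0.6 uM with 20 nM Texas Red SRC2 peptide in Tris buffer containing 1 uM T3 and 5% DMSO, incubated with compound 5 h at ambient temperature. Total fluorescence (555/632 nm) calculated as parallel + 2 × perpendicular.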
# The depositor's hits bear a star; ? = inconclusive; · = no result shown; [ ] = dose if it differs, or a comment. Unless noted, the call rests on the fitted dose curve; in most records, active means well fitted curve in the direction sought with a large enough effect; inconclusive means small, poorly fitted or top-dose-only effect, or another doubt; inactive means no such curve, though single readings can be large; an effect the other way counts as inactive or inconclusive. Unless noted, on the % scale 0 is the no-effect control and ±100 the full control effect; potency means the concentration at half of the fitted maximal effect.
SMILES,Tau fibril FP,Tau fluor counter,TRb-SRC2 inh,Tau fibril ThT,TexasRed fluor
CC(C)(C)NC(=O)/C=C/c1cccc(C(F)(F)F)c1,1%,-8%,5%,-5%,-1%
CN1CCN(c2ccc(S(=O)(=O)N3CCCCC3)cc2[N+](=O)[O-])CC1,-5%,-7%,-5%,-9%,-1%
CN/N=C(\Cc1nc2ccccc2[nH]1)c1ccc([N+](=O)[O-])cc1,6%,?,-5%,13µM*,-2%
O=C(O)c1ccc(N=Nc2c(O)[nH]c3cc(Cl)ccc23)cc1,6%,-8%,5%,4µM*,-4%
Cc1ccc(C)c(N(C)C(=O)C2CCN(c3ncnc4c3nc3n4CCCCC3)CC2)c1,4%,5%,1%,3%,6%
O=C(Nc1ccc(Cl)cc1)c1ccc2oc(=O)n(Cc3ccccc3)c2c1,?,-22%,3%,29%,-1%
O=C(Nc1cccc(Cl)c1)c1cc(S(=O)(=O)N2CCCc3ccccc32)ccc1F,?,?,-2%,2%,-1%
CC1(OC(=O)c2ccc(Cl)nc2)C(=O)C=C2C=C3CCCN3C=C2C1=O (stereo unspecified),?,-11%[11.6 µM],5%[11.2 µM],5µM*,-13%[11.2 µM]
CCOC(=O)c1c(C)c(-c2ccccc2)n(CC(=O)NCCc2cccc(C)c2)c1C,6%,-1%,4%,-4%,-13%
O=S(=O)(Nc1cc(Sc2cccc3cccnc23)c(O)c2ccccc12)c1ccccc1,?,16µM*[quencher],2%,16µM*,-2%
Cc1ccc(NC(=O)C(Cc2c[nH]c3ccccc23)NC(=O)OC(C)(C)C)c(C)c1 (stereo unspecified),2%,?,0%,-17%,-1%
CCCCc1ccc(NS(=O)(=O)c2ccc(N3CCCCS3(=O)=O)cc2)cc1,1%,-26%,-4%,0%,-1%
COc1cc(OC)cc(C(=O)Nc2ccc(S(=O)(=O)Nc3onc(C)c3C)cc2)c1,-2%,-30%,3%,?,-1%
Cc1[nH]c(/C=C2/C(=O)Nc3ccc(S(=O)(=O)Cc4c(Cl)cccc4Cl)cc32)c(C)c1C(=O)N1CCCC1CN1CCCC1 (stereo unspecified),·,·,13%,·,-10%
Oc1cccc(-c2nc3ncccn3c2Nc2cccc(C(F)(F)F)c2)c1,-10%,?,-7%,-8%,-1%
Cc1nnc(NCc2ccc(Cl)cc2)c2c1nnn2Cc1ccc(F)cc1,6%,6%,-4%,8%,-2%
CCCN(CCC)C(=O)CSc1nc2sc3c(c2c(=O)n1-c1ccccc1)CCN(C(C)=O)C3,-1%,-3%,-1%,-13%,1%
COc1ccccc1[C@H]1C(c2cccc(Cl)c2)=NN(c2ccccc2)[C@@H]1CO,?,20µM*[quencher],5%,-17%[81.4 µM],-1%
CCOc1ccc(NC(=S)NN(C)C(=S)Nc2ccc(OCC)cc2)cc1,14%,18µM*[quencher],-7%,?,-4%
CN1CCN(c2cc3c(c4c2[nH]c2ccccc24)C(=O)CC(C)(C)C3)CC1,?,14µM*[quencher],-8%,?,-5%
O=C(N/N=C/c1ccc(OCc2ccc(F)cc2)cc1)c1ccccc1,-4%,-6%,-4%,-15%,-7%
O=S(=O)(c1ccc(NC(=S)NCCC(c2ccccc2)c2ccccc2)cc1)N1CCOCC1,14µM*,?,7%[53 µM],10%,-2%[53 µM]
COc1ccc(OC)c(Nc2nc(-c3sc(NC(=O)C(C)(C)C)nc3C)cs2)c1,14%,14µM*[quencher],5%,?,-1%
COc1cc2c(cc1OC)CC(=O)N(C)CC2,2%,9%,-2%,6%,-3%
CCc1ccc(S(=O)(=O)c2nnn(-c3ccc(F)cc3)c2N)cc1,-13%,-15%,1%,5%,7%
SMILES,Tau fibril FP,Tau fluor counter,TRb-SRC2 inh,Tau fibril ThT,TexasRed fluor
NC(N)=NCCC[C@H](N)C(=O)N1CCC[C@H]1C(=O)N1CCC[C@H]1C(=O)NCC(=O)N[C@@H](Cc1ccccc1)C(=O)N[C@@H](CO)C(=O)N1CCC[C@H]1C(=O)N[C@@H](Cc1ccccc1)C(=O)O,·,·,11%,·,-1%
CCCN1CCc2nc(N3CCN(c4ncccn4)CC3)ncc2C1,1%,3%,3%,?,0%
CCOC(=O)c1ccc(NC(=O)c2c(NC(=O)CCC(=O)O)sc3c2CCCCC3)cc1,-15%,-2%,0%[53 µM],?,0%[53 µM]
Cc1ccc2nc3sc(C(=O)Nc4ccc(N5CCOCC5)cc4)c(N)c3cc2c1,10%,?,0%,2µM*,-6%
COC(=O)CN1C(=O)CSc2ccc(S(=O)(=O)Nc3ccc(C(C)=O)cc3)cc21,6%,7%,4%,3%,-3%
O=C(c1ccc(CS(=O)(=O)c2c(Cl)cccc2Cl)o1)N1CCN(c2ccccc2)CC1,6%,-23%,-24%,-7%,6.3µM*[quencher]
COc1ccc(-c2c(C)nn3c(N4CCN(c5cc(Cl)ccc5C)CC4)cc(C)nc23)cc1OC,9%,-15%,4%,-16%,-6%
NS(=O)(=O)c1ccc(N/N=C/c2ccc(O)cc2O)c([N+](=O)[O-])c1,-2%,?,2%,2.2µM*,-8%
Cc1sc(NC(=O)c2sc3nc4c(C)cccc4cc3c2N)c(C#N)c1C,-8%,?,-5%,16µM*,-5%
CCc1ccc2[nH]c(O)c(N=Nc3nc(-c4ccccc4)cs3)c2c1,10%,?,0%,4.5µM*,-2%
NS(=O)(=O)c1ccc(N/N=C/c2ccc(O)c(O)c2O)c([N+](=O)[O-])c1,5µM*,2µM*[quencher],2%,2µM*,?
CN(C)/C=C(\C=N\OCc1ccc(Cl)cc1Cl)C(=O)Nc1ccc(Cl)c(Cl)c1,-7%,16µM*[quencher],-10%,?,-2%
S=C(NCCC(c1ccccc1)c1ccccc1)Nc1ccc(Cl)cc1,14µM*,8.9µM*[quencher],2%,15%,-2%
O=C(CSc1n[nH]c(=O)[nH]c1=O)Nc1ccc2c(c1)C(=O)c1ccccc1C2=O,15%,13µM*[quencher],4%,10µM*,-11%
CC1=C(C#N)C(c2cccnc2)C2=C(N1)c1ccccc1C2=O (stereo unspecified),-10%,-14%,-3%,?,-4%
CCOc1c(Cl)cc(CNc2ccc(N3CCCC3)cc2)cc1OC,7.9µM*,?,?,3.2µM*,11%
O=C[C@@H]1CCCN1C(=O)[C@@H]1CCCN1C(=O)OCc1ccccc1,22µM*,-24%,-9%,18µM*,1%
CCCCN(C)C(=O)c1ccc2c(c1)N(Cc1ccc(F)cc1)C(=O)c1ccccc1S2(=O)=O,-3%,?,-12%,?,0.0011µM*[quencher]
CSc1ccc(S(=O)(=O)Nc2ccc(S(=O)(=O)Nc3ccc(C)cc3)cc2)cc1,?,?,1%,14%,-2%
COc1ccccc1CNc1nc(-c2ccco2)nn1S(=O)(=O)c1ccc2ccccc2c1,?,-29%,-6%,-6%,1122µM*[quencher]
CN(C)S(=O)(=O)N(CC(=O)NCCSCc1c(F)cccc1Cl)c1ccccc1,-5%,-11%,3%,-6%,0%
CCOc1ccc(-n2c(-c3ccc(Br)cc3)cc3c2CC(C)(C)CC3=O)cc1,?,-17%,2%,-12%,2%
CC(=O)OCCNc1cc(SC(C)C)c2nonc2c1[N+](=O)[O-],1%,-29%,0%,?,-2%
